Records with an inconclusive call do not appear. A call without a number means that no potency is given here. Values without a mark were called inactive. The source made the active and inactive calls. The call rests on the fitted dose curve; in most records, active means well fitted curve in the direction sought with a large enough effect; inconclusive means small, poorly fitted or top-dose-only effect, or another doubt; inactive means no such curve, though single readings can be large; an effect the other way counts as inactive or inconclusive.
What was measured:
[1] = target: Rap guanine nucleotide exchange factor 3 (Homo sapiens) (UniProt O95398); experiment: Confirmatory qHTS for agonist of cAMP-regulated guanine nucleotide exchange factor 3 (EPAC1) (AID 1645881);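 further: EPAC1 catalysed release of BODIPY-GDP from Rap1B seen as fluorescence loss; nearly all actives have a fitted effect of over 75% in size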
[2] = target: Rap guanine nucleotide exchange factor 4 (Homo sapiens) (UniProt Q8WZA2); experiment: Confirmatory qHTS for agonist of cAMP-regulated guanine nucleotide exchange factor 4 (EPAC2) (AID 1645884);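 further: nucleotide exchange releases bodipy-GDP from Rap1 and this lowers its fluorescence; nearly all actives have a fitted effect of over 65% in size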
[3] = target: Rap guanine nucleotide exchange factor 4 (Homo sapiens) (UniProt Q8WZA2); experiment: Confirmatory qHTS for antagonist of cAMP-regulated guanine nucleotide exchange factor 4 (EPAC2) (AID 1645885); further: nearly all actives have a fitted effect of over 25% in size; further: potency means the concentration at half of the fitted maximal effect
[4] = target: Rap guanine nucleotide exchange factor 3 (Homo sapiens) (UniProt O95398); experiment: Counterscreen qHTS for antagonist of cAMP-regulated guanine nucleotide exchange factor 3 (EPAC1) (AID 1645888);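 further: fluorescence loss as bound BODIPY-GDP is released from Rap1B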
Procedure, shortened: (§1)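 Measured: fluorescence of BODIPY-GDP bound to Rap1B, which falls as exchange proceeds. Conditions include 50 uM competing GDP, 5 and 30 min reads, and a later cAMP challenge for antagonist detection.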

[5] = target: Rap guanine nucleotide exchange factor 3 (Homo sapiens) (UniProt O95398); experiment: Counterscreen qHTS for agonist of cAMP-regulated guanine nucleotide exchange factor 3 (EPAC1) (AID 1645889); further: nearly all actives have a fitted effect of over 40% in size; further: potency means the concentration at half of the fitted maximal effect
Procedure, shortened: as §1

Sequence of Rap guanine nucleotide exchange factor 4 (Homo sapiens) (Q8WZA2 whole entry, looked up): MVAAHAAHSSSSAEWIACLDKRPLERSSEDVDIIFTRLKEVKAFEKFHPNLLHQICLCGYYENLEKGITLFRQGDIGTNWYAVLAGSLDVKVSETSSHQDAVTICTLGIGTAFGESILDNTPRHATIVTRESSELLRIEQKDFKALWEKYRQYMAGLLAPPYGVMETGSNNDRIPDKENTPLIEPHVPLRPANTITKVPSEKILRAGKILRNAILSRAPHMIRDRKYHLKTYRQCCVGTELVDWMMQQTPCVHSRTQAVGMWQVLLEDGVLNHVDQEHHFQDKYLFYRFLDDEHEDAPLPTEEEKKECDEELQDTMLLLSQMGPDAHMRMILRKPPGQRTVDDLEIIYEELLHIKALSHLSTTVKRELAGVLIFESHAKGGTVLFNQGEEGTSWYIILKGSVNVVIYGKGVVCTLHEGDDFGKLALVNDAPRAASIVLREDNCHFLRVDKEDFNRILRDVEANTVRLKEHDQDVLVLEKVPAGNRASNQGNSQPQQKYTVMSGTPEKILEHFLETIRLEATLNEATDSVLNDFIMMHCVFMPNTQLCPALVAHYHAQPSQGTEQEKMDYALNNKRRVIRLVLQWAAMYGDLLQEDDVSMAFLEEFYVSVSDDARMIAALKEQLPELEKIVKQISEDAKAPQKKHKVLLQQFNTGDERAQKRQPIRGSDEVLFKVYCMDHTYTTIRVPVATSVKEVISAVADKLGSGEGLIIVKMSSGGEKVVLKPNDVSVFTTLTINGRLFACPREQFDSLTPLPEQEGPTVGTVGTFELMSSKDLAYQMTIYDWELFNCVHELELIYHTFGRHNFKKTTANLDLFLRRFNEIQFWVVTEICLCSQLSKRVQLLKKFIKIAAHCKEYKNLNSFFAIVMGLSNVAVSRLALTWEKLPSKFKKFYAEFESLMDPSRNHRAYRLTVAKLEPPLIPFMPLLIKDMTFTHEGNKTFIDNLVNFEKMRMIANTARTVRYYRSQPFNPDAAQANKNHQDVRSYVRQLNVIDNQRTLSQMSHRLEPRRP
Sequence of Rap guanine nucleotide exchange factor 3 (Homo sapiens) (O95398 whole entry, looked up): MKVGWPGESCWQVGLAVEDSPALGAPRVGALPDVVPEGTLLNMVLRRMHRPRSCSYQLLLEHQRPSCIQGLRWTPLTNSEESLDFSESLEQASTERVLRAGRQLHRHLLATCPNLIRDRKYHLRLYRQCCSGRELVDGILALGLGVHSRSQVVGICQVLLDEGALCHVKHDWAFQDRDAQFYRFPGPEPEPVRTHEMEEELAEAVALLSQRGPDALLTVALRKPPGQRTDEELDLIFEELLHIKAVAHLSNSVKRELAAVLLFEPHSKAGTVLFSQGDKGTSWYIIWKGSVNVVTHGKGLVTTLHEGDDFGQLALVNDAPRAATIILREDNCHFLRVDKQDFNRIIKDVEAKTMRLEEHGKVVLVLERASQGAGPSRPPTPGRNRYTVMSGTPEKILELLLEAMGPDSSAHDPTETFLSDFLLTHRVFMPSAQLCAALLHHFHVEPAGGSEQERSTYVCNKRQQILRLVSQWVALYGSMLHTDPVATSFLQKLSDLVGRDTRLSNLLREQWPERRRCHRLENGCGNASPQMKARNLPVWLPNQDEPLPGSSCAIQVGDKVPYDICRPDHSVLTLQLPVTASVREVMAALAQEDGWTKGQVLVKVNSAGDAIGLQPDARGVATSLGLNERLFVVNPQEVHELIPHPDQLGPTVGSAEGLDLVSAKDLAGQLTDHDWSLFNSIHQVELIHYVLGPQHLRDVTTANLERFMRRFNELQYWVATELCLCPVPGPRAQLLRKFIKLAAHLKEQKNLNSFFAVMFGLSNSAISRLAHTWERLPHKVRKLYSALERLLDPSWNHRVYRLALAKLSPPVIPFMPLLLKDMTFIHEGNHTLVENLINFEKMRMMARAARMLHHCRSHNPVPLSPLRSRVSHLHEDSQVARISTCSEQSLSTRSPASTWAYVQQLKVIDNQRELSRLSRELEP

Row | SMILES | Potency [1] | activation [2] | Potency [3] | activity change, negative = inhibition [4] | activation [5] | Potency [2] | Potency [4] | Potency [5]
1 | Nc1ccc(C(=O)N/N=C/c2cn(Cc3ccccc3F)c3ccccc23)cc1 | inactive | 7.25% [at 17.1 µM, percent relative to cAMP agonist control] | inactive | 31.2% [at 30.8 µM] | 39.9% [at 30.8 µM] | – | – | –
2 | CC(=O)c1sc2nc(-c3ccco3)ccc2c1N | inactive | – | inactive | – | – | inactive | inactive | inactive
3 | CC(=O)NS(=O)(=O)c1ccc(Nc2ccc([N+](=O)[O-])c3nonc23)cc1 | inactive | 14.6% [at 17.1 µM, percent relative to cAMP agonist control] | inactive | -18.4% [at 30.8 µM] | 1.5% [at 30.8 µM] | – | – | –
4 | COc1ccc(CCn2c(=N)c(C(=O)NC3CCCCC3)cc3c(=O)n4ccccc4nc32)cc1 | inactive | – | inactive | – | – | inactive | inactive | inactive
5 | COc1ccc(C(CNC(=O)c2cccc(S(=O)(=O)Nc3ccc(C)cc3)c2)N2CCOCC2)cc1 (stereo not given) | inactive | – | inactive | – | – | inactive | inactive | inactive
6 | Cc1ccc(C)c(-c2ccc(=O)n(Cc3ccc(F)cc3Cl)n2)c1 | inactive | – | inactive | – | – | inactive | inactive | inactive
7 | CN(CC(=O)Nc1ccccc1C(F)(F)F)C(=O)c1cc(-c2cccs2)nn1-c1ccccc1 | inactive | – | inactive | – | – | inactive | inactive | inactive
8 | O=C(c1ccc(O)c(Br)c1)c1cc(Br)ccc1O | inactive | 3.68% [at 17.1 µM, percent relative to cAMP agonist control] | inactive | -2.96% [at 30.8 µM] | 26.8% [at 30.8 µM] | – | – | –
9 | CS(=O)(=O)c1ccc(C(=O)OCc2nnc(-c3ccccc3)o2)cc1[N+](=O)[O-] | inactive | – | inactive | – | – | inactive | inactive | inactive
10 | CC(=O)/C(=N/Nc1ccccc1)Sc1nnc(CCc2ccccc2)n1-c1ccccc1 | inactive | – | inactive | – | – | inactive | inactive | inactive
11 | Cc1cc(C(=O)Cn2ncc(Cl)c(Cl)c2=O)c(C)n1CC(F)(F)F | inactive | 1.17% [at 17.1 µM, percent relative to cAMP agonist control] | inactive | -8.86% [at 30.8 µM] | 8.2% [at 30.8 µM] | – | – | –
12 | CCOC(=O)C(C(C)C)C(N)Cc1ccc(F)cc1 (stereo not given) | inactive | – | inactive | – | – | inactive | inactive | inactive
13 | COC(=O)c1c(SC)nc2ccccc2c1OCc1ccc(C)cc1 | inactive | – | inactive | – | – | inactive | inactive | 17.8 µM (active)
14 | CCC(CC)c1nnc(NC(=O)CSCc2c(C)noc2C)s1 | inactive | – | inactive | – | – | inactive | inactive | inactive
15 | O=c1cc(CSc2nc3ccccc3c(=O)[nH]2)c2ccc(O)cc2o1 | inactive | – | inactive | – | – | inactive | inactive | inactive
16 | COCCNc1nc(Oc2ccccc2)c2sccc2n1 | inactive | – | inactive | – | – | inactive | inactive | inactive
17 | Cc1ccc(Cl)cc1NS(=O)(=O)c1ccccc1 | inactive | 2.77% [at 17.1 µM, percent relative to cAMP agonist control] | inactive | 0.85% [at 30.8 µM] | 7.24% [at 30.8 µM] | – | – | –
18 | O=C(NCc1ccccc1)C(c1ccc(-c2ccccc2)cc1)n1c(=O)c(-c2ccco2)nc2ccccc21 (stereo not given) | inactive | -1.87% [at 17.1 µM, percent relative to cAMP agonist control] | inactive | 1.9% [at 30.8 µM] | 21.4% [at 30.8 µM] | – | – | –
19 | O=C(O)C(Cc1c[nH]c2ccccc12)NS(=O)(=O)c1ccc(Cl)c(C(F)(F)F)c1 (stereo not given) | inactive | -2.68% [at 17.1 µM, percent relative to cAMP agonist control] | inactive | -4.37% [at 30.8 µM] | 21.8% [at 30.8 µM] | – | – | –
20 | CC(C)CCNc1c(-c2cccs2)nc2ccccn12 | inactive | – | inactive | – | – | inactive | inactive | inactive
21 | CN(c1ccccc1)c1ccc(/C=C(\CCC(=O)O)c2nc3ccccc3s2)cc1[N+](=O)[O-] | inactive | – | inactive | – | – | inactive | inactive | inactive

Row | SMILES | Potency [1] | activation [2] | Potency [3] | activity change, negative = inhibition [4] | activation [5] | Potency [2] | Potency [4] | Potency [5]
22 | Cn1c(SCC(=O)Nc2ccc(C(=O)O)cc2)nc2scc(-c3ccccc3Cl)c2c1=O | inactive | – | 42.6 µM (active) | – | – | inactive | inactive | inactive
23 | N#C/C(=N\Nc1cccc(C(F)(F)F)c1)C(=O)c1ccsc1 | inactive | – | inactive | – | – | inactive | inactive | inactive
24 | CCC(=O)N(CCC(c1ccccc1)c1ccc2c(c1)OCO2)Cc1ccc(OC(C)C)cc1 (stereo not given) | inactive | – | inactive | – | – | inactive | inactive | inactive
25 | Cc1ccc2oc(=O)n(Cc3ccccc3OC(C)C)c2c1 | inactive | – | 7.57 µM (active) | – | – | inactive | inactive | inactive
26 | COc1ccc2[nH]cc(S(=O)(=O)c3ccc(C)cc3)c2c1 | inactive | – | 21.3 µM (active) | – | – | inactive | inactive | inactive
27 | O=C(Cc1ccc(Cl)cc1)Nc1cccc(C(=O)Nc2ccccc2C(=O)O)c1 | inactive | 8.25% [at 17.1 µM, percent relative to cAMP agonist control] | inactive | -15.6% [at 30.8 µM] | 2.92% [at 30.8 µM] | – | – | –
28 | Cc1ccc2nc(-c3ccco3)c(Cc3cccc(Cl)c3)n2c1 | inactive | 2.28% [at 17.1 µM, percent relative to cAMP agonist control] | inactive | -5.77% [at 30.8 µM] | 14.3% [at 30.8 µM] | – | – | –
29 | Cc1ccc(-c2ccc(CN3C(CC(C)C)C(=O)N(Cc4cn(CCC5OCCO5)nn4)CCS3(=O)=O)cc2)cc1 (stereo not given) | inactive | – | inactive | – | – | inactive | inactive | inactive
30 | CCCCCNC(=O)C(C#N)c1nc2ccccc2nc1N1CCCC1 (stereo not given) | inactive | -33.7% [at 17.1 µM, percent relative to cAMP agonist control] | inactive | -27.7% [at 30.8 µM] | -1.55% [at 30.8 µM] | – | – | –
31 | CC(C)C(=O)NC(c1ccccc1)c1cc([N+](=O)[O-])c2cccnc2c1O (stereo not given) | inactive | 4.72% [at 17.1 µM, percent relative to cAMP agonist control] | inactive | -3.56% [at 30.8 µM] | 39.4% [at 30.8 µM] | – | – | –
32 | Cc1nnc(Sc2cc(NCCCO)c([N+](=O)[O-])c3nonc23)s1 | inactive | 3.11% [at 17.1 µM, percent relative to cAMP agonist control] | inactive | 1.69% [at 30.8 µM] | – | – | – | 8.91 µM (active)
33 | O=C(NCc1ccco1)c1c2c(nc3ccccc13)CCC2 | inactive | 6.94% [at 17.1 µM, percent relative to cAMP agonist control] | inactive | -4.49% [at 30.8 µM] | 26.4% [at 30.8 µM] | – | – | –
34 | COc1ccc(C2=NN(c3ccccc3)C(c3cn(CCC(=O)O)nc3-c3ccccc3)C2)cc1 (stereo not given) | inactive | – | inactive | – | – | inactive | inactive | inactive
35 | N#C/C(=C/c1cccn1-c1cccc(C(=O)O)c1)c1ccc(F)cc1 | inactive | -0.882% [at 17.1 µM, percent relative to cAMP agonist control] | inactive | -6.54% [at 30.8 µM] | 2.77% [at 30.8 µM] | – | – | –
36 | COc1ccccc1N(CC(=O)Nc1cc(C)on1)S(=O)(=O)c1ccc(Cl)cc1 | inactive | 2.18% [at 17.1 µM, percent relative to cAMP agonist control] | inactive | -8.9% [at 30.8 µM] | 29.1% [at 30.8 µM] | – | – | –
37 | COc1ccc(-c2[nH]c(-c3ccc(F)cc3)nc2SCC(=O)Nc2ccc(OC)c(OC)c2)cc1 | inactive | – | inactive | – | – | inactive | inactive | inactive
38 | CCCN(CCC)C(=O)Cn1c(=O)c2sccc2n2c(=S)sc(-c3ccccc3)c12 | inactive | 2.59% [at 17.1 µM, percent relative to cAMP agonist control] | inactive | -19.9% [at 30.8 µM] | -0.211% [at 30.8 µM] | – | – | –
39 | O=[N+]([O-])CC(c1ccccc1)c1c[nH]c2ccccc12 (stereo not given) | inactive | – | 21.3 µM (active) | – | – | inactive | inactive | inactive
40 | Cc1ccc(/C=N/N2CCN(Cc3cccc4ccccc34)CC2)o1 | inactive | – | inactive | – | – | inactive | inactive | inactive
41 | CS(=O)(=O)N1CCN(c2ccc([N+](=O)[O-])c(NCc3ccc(Cl)cc3)c2)CC1 | inactive | -0.717% [at 17.1 µM, percent relative to cAMP agonist control] | inactive | -6.75% [at 30.8 µM] | 12% [at 30.8 µM] | – | – | –

Reference: PubChem BioAssay (NCATS)
